Screening results (PubChem BioAssay)
A selection: hits, their analogues and other compounds. The true share with any hit is near 2.3%.
AmpC inh no detg: blocks E. coli AmpC beta-lactamase in detergent-free assay. P00811. AmpC nitrocefin hydrolysis, absorbance 480 nm, 0.0001% Triton. Potency, µM (doses to about 57.1 µM), without a hit: at the top dose activity change, negative = inhibition, actives largely listed as inhibitors. 330,000 tested, 0.52% active. AID 485341;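 also: plate controls were no compound for no effect and no enzyme for full effect; nearly all actives have a fitted effect of over 20% in size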
Target sequence (P00811 whole entry, looked up): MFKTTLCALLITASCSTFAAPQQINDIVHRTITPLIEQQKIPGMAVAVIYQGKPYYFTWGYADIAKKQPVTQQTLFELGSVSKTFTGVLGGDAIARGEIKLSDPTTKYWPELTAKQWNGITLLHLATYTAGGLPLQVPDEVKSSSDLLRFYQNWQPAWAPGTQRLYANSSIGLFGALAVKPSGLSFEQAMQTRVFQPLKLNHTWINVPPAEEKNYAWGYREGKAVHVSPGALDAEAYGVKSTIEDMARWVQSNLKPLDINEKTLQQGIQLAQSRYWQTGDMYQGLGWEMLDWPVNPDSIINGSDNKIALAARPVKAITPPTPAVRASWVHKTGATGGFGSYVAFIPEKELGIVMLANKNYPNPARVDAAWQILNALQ
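AmpC (5.3 nM in the dispensed reagent) in 20 mM phosphate pH 7.0 with 0.01% (detergent screen) or 0.0001% Triton X-100 was preincubated with compounds for 15 min at room temperature. Nitrocefin was then added from an 800 uM solution, and hydrolysis was followed at 480 nm.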
Lassa entry inh: blocks Lassa virus binding to or entry into cells; Lassa virus pseudotype entry inhibition, cell reporter; Potency, µM (top dose mostly 37.9 µM), for the others: at the top dose activity change, negative = inhibition, most hits filed as inhibitors; AID 540256; 300,000 tested, 1.2% active; calls by dose curve; tested in HEK293 cells; also: nearly all actives have a fitted effect of over 50% in size
AMA1 RON2 block: AMA1-RON2 (P. falciparum) interaction inhibition. Potency, µM (top dose mostly 58.2 µM), without a hit: at the top dose activity change, negative = inhibition, usual class: inhibitors. AlphaScreen AMA1-biotinylated RON2 peptide binding. 360,000 tested, 0.2% active;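 also: 0% = vehicle wells and -100% = peptide control; nearly all actives have a fitted effect of over 45% in size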
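AMA1 (3D7) with his tag at 25 nM final met compounds first, then biotinylated RON2 peptide at 25 nM; detection used donor plus acceptor beads, 10 µg/mL apiece, read by AlphaScreen after 30 min at room temperature.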
AmpC detergent: blocks E. coli AmpC beta-lactamase in detergent assay; AID 485294; 370,000 tested, 0.041% active; P00811; Potency, µM (highest dose often 114 µM), without a hit: top-dose activity change, negative = inhibition, usual class: inhibitors; AmpC hydrolysis of nitrocefin, absorbance 480 nm, 0.01% Triton;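 also: 0% = no-compound wells and -100% = no-enzyme wells; nearly all actives have a fitted effect of over 25% in size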
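20 mM phosphate pH 7.0 + 0.01% (detergent screen) or 0.0001% Triton X-100; 5.3 nM AmpC reagent; cpd preinc 15 min RT; nitrocefin (800 uM stock) to start; A480 q20 s × 4 min; Activity was normalised to no-enzyme and no-compound control wells.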
MARV entry inh: inhibitors of Marburg virus binding or cell entry | Marburg virus pseudotyped entry inhibition, cell reporter | Potency, µM (doses to about 37.8 µM), for inactives: at the highest dose activity change, negative = inhibition, usual class: inhibitors | 300,000 tested, 1.8% active; calls by dose curve; tested in HEK293 cells
* marks the source's active call; other numbers are inactive results; ? = inconclusive; . = no result shown; [ ] = dose if it differs, or a comment. Unless noted, calls follow the shape of the dose curve; as a rule, active = well fitted curve in the direction sought with a large enough effect; inconclusive = small, poorly fitted or top-dose-only effect, or another doubt; inactive = no such curve, though single readings can be large; an effect the other way counts as inactive or inconclusive. Unless noted, % is scaled to controls: 0 for no effect and ±100 for the full control effect; potency is read from the fitted curve at half-maximal effect.

SMILES	AmpC inh no detg	Lassa entry inh	AMA1 RON2 block	AmpC detergent	MARV entry inh
CC(=NNC(=S)N(Cc1ccccn1)Cc1ccccn1)c1cnccn1	.	2.8µM*	?	.	?
Cc1cc(-c2ccc(N=Nc3c(S(=O)(=O)O)cc4cc(S(=O)(=O)O)cc(N)c4c3O)c(C)c2)ccc1N=Nc1c(S(=O)(=O)O)cc2cc(S(=O)(=O)O)cc(N)c2c1O	-52%	?	.	13µM*	16µM*
CCC(c1nnnn1CCc1ccccc1)N(Cc1ccco1)Cc1cc2c(C)ccc(C)c2[nH]c1=O (stereo not given)	32%	?	-2%	-11%	14µM*
CCCCOC(=O)c1c(C)oc2c1cc(NS(=O)(=O)c1cc(OC)ccc1OC)c1ccccc12	.	?	.	13%	?
O=C(CCCn1c(=O)c2sccc2n(Cc2cc(=O)n3ccccc3n2)c1=O)NCc1ccco1	40µM*	.	-8%	?	.
Cc1ccc(-c2nnc(Nc3ccc(Br)cc3)c3ccccc23)cc1S(=O)(=O)N1CCOCC1	.	-6%[46.1 µM]	.	6%	.
OCCN1CCN(c2ncnc3nc[nH]c23)CC1	45µM*	.	-2%	?	-2%
O=C1OCCN/C1=C/C(=O)c1ccccc1	.	.	.	.	5%[14.2 µM]
CCCn1c2ccccc2c2cnn(CC(=O)N3CCC(C)CC3)c(=O)c21	.	1%[46.1 µM]	.	17%	.
COC(=O)[C@@H]1CC[C@H](C)[C@@H](c2ccc(C)cc2)N1C(=O)c1ccc(C=NOC[C@H]2O[C@H](c3ccccc3)C=C[C@H]2Oc2ccc(OC)cc2)cc1	.	.	.	.	-7%[14.2 µM]
COCCNC(=O)CSc1nnc2[nH]c(=O)cc(C)n12	.	10%[46.1 µM]	.	-2%	.
CCCc1c(NC(=O)Nc2ccc(Cl)cc2Cl)cnn1-c1ccccc1	-26%	?	0%	10%	0.89µM*
COC1C(O)C(C)OC(OC2CCC3(C)C(CCC4C3C(O)CC3(C)C(C5=CC(=O)OC5)CCC43O)C2)C1O (stereo not given)	.	?	-7%	.	?
Cc1ccc(Cn2nnc3c(=O)[nH]c(C4CCN(S(=O)(=O)c5cc(C)ccc5C)CC4)nc32)cc1	-3%	14µM*	0%	-1%	?
CCCCCCN1C[C@H](O)[C@@H](n2cc(C3CC3)nn2)C[C@H]1c1ccccc1	.	-2%[46.1 µM]	.	.	.
CC(C)[C@@H](OCc1ccccc1)[C@H](C)/C=N/OC[C@@H](C)[C@H](OCc1ccccc1)C(C)C	.	.	.	.	25%[14.2 µM]
CC1=C[C@@H](COCc2ccccc2)O[C@@]2(C1)C(=O)Nc1cccc(Br)c12	.	?	.	.	9%[14.2 µM]
COc1ccc(Nc2ncc3c(n2)CC(c2ccccc2)CC3=O)cc1 (stereo not given)	-11%	0.92µM*	2%	?	3%
CCOC(=O)CNc1nc(-c2ccncc2)nc2ccccc12	-28%	24%	9%	?	11µM*
Cc1ccc2cc(/C=N/NC(=O)[C@H]3C[C@@H]3c3ccccc3)c(Cl)nc2c1	-40%	0.065µM*	17%	?	4%
O=C(Cc1cccc2ccccc12)Nc1cc(Cl)ccc1C(=O)O	-36%	2%[46.1 µM]	-4%	-2%	1%[46.1 µM]
C#C[C@]1(O)CC[C@H]2[C@@H]3CCC4=Cc5oncc5CC4(C)[C@H]3CCC21C (stereo not given in full)	.	?	.	.	21µM*
CCN(C(=O)Cn1c(=O)n(-c2ccccc2)c(=O)c2ccc(C(=O)NCc3ccc4c(c3)OCO4)cc21)c1cccc(C)c1	.	-14%[46.1 µM]	.	-7%	?
CC(C)Oc1ccccc1-c1nc(SCC(=O)c2ccc(F)cc2)n[nH]1	.	6%[46.1 µM]	.	-2%	?
Cc1cc(C(=O)COC(=O)c2ccc(O)cc2O)c(C)n1-c1ccccc1	-34%	11µM*	9%[11.6 µM]	?	?
CCOC(=O)c1c(C)oc2c1c(C=NCC1CCCO1)c(O)c1ccccc12 (stereo not given)	-14%	4%	54%	-8%	4%
COc1ccccc1CCNC(=O)C(C)Sc1nc(-c2ccccc2)cc(C(F)(F)F)n1 (stereo not given)	.	6%[46.1 µM]	.	-1%	-11%[46.1 µM]
O=C1NC(=O)N(Cc2ccco2)C(=O)/C1=C/C=C/c1ccco1	13µM*	?	?	-10%	?
CN1CCN(c2cc(=O)n(Cc3ccc(F)cc3)c(=O)[nH]2)CC1	0.56µM*	.	19%	2%	.
COC(=O)C1=C(C)NC(C)=C(C(=O)OCCN(C)Cc2ccccc2)[C@@H]1c1cccc([N+](=O)[O-])c1	.	.	.	.	8.2µM*
